Assay results: the supplement of paper PMC6555819

Tests used:
Assay in all cases: PBM binding z-score (relative to random genomic background probes); higher = stronger binding; sequences stand for … in GC…GCGATTGACAGCGTAGAATGAAGG
[1] = system: RARb homodimer (NR concentration 270 nM)
Method in brief: (§1)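 Binding z-scores take random background probes as their reference. They come from custom Agilent 4×180K protein-binding microarrays incubated 1 h with ligand-free nuclear receptor dimers, with antibodies against each partner (one per run) detecting binding. Scanned fluorescence was regression-normalized.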

[2] = system: RARg:RXRa (NR concentration 270 nM, RXRa partner concentration 90 nM)
Method in brief: as §1

[3] = system: RARg homodimer (NR concentration 270 nM)
Method in brief: as §1

[4] = system: RXRa DBDmut IVT, anti-RXR (DBD mutation: RXRa K156A/R161A, NR concentration 90 nM)
Method in brief: as §1

[5] = system: RXRa homodimer (NR concentration 180 nM)
Method in brief: as §1

[6] = system: THRa:RXRa (NR concentration 90 nM, RXRa partner concentration 90 nM)
Method in brief: as §1

[7] = system: THRa homodimer (NR concentration 90 nM)
Method in brief: as §1

[8] = system: VDR homodimer (NR concentration 270 nM)
Method in brief: as §1

Sequence | PBM binding z-score [1] | PBM binding z-score [2] | PBM binding z-score [3] | PBM binding z-score [4] | PBM binding z-score [5] | PBM binding z-score [6] | PBM binding z-score [7] | PBM binding z-score [8]
TCGAGTAGGTTACTAATGGGGCATTCAGCTTTCT | 0.14 | 0.367 | 0.0579 | 0.272 | 0.291 | -0.11 | -0.967 | -0.245
CGTCGAAGGTCAGCAGGTCAGTGAAAGCGACGTG | 4.94 | 6.48 | 6.93 | 1.34 | 5.06 | 2.88 | 0.495 | 1
AATACAGGGTTATCGTAGGCCAGAGTACGCACAG | 1.09 | 1.52 | 1.11 | 0.484 | 2.28 | 3.61 | 0.15 | 1.12
ACTCGGAGGACAAAGGTCAGAGGTACGCCAGTGA | 4.58 | 5.98 | 5.03 | 0.647 | 5.39 | 3.49 | 0.633 | 1.68
TGAGACAGGTGAAGGTAACTCAGGTACGCAGTCG | 0.449 | 0.201 | 0.61 | -1.52 | 0.312 | 1.18 | -0.173 | -0.0182
CTAGACAGGTGAAAGGTAACTCAGTCTGGTACGC | 0.55 | 1.36 | 0.619 | -0.39 | 2.23 | 0.865 | -0.398 | -0.464
CCGAGTAGGTTAAGGGGCATTCAGGCAACGGTGA | 1.56 | 1.08 | 0.926 | 0.277 | 1.43 | 1.32 | 0.369 | 0.685
AGACTGAGGTTATTAAGATCAGGGAATTGCGGTC | 0.996 | 1.13 | 0.72 | 1.53 | 1.54 | 1.91 | 0.441 | 0.749
